We go through 46 compounds from PubChem BioAssay AID651661 (Broad Institute, 2012).

The structures appear in SMILES notation. Out of some 350,000 compounds screened, about 2,300 (0.66%) were called active.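 How the source made its calls: active means mean inhibition of at least 50% after viability correction, with every replicate also passing that limit; inconclusive means mean reaches 50% but only one of two replicates passes; inactive means the rest.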 The entries come from a sample that favours actives as a whole.

A short description of this assay: blockers of EWS/Fli transcriptional output – A673 cells, NR0B1 luciferase, luminescence, MLPCN library, primary screen (AID 651661).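 Further: firefly luciferase signal divided by Alamar Blue viability fluorescence both relative to DMSO.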 The conditions noted are these: A673 NR0B1-luciferase reporter, viability-normalised; at 12.6 µM; active compounds read high. On the technique in general: In a reporter assay the amount or activity of a reporter protein is the signal.
Consider `COc1ccc(-c2csc3ncnc(N4CCN(S(=O)(=O)c5ccccc5C#N)CC4)c23)cc1`, for which the inhibition (commonly the drop in the measured response relative to a control, in per cent) was 22.1% (inactive). For `CN(CC(=O)NCc1ccc2c(c1)OCO2)CC(=O)Nc1ccc(F)c(F)c1F`, the inhibition is 3.77% (inactive).

As to `CC[n+]1cc(C)ccc1/C=C/c1ccc(N(C)C)cc1`, the inhibition is 57.5% (active).

For the compound `CO[C@@H]1CN(C)C(=O)c2ccc(NC(=O)NC(C)C)cc2OC[C@@H](C)N(Cc2ccc(-c3ccccn3)cc2)C[C@H]1C`, the inhibition was 0.576% (inactive). On to `CCC(=O)N1C[C@H](C)[C@@H](OC)CN(C)C(=O)c2cc(NC(=O)c3cnccn3)ccc2OC[C@@H]1C`, for which the inhibition was 2.51% (inactive).

As for `COc1ccc2c3c(n(C)c2c1)[C@H](CO)N(Cc1ccccc1Cl)CC31CN(C(=O)CN(C)C)C1`, the inhibition is 6.01% (inactive).

As to `COc1ccc(-c2noc(CNC(=O)C(C)Oc3ccccc3)n2)cc1` (stereo unspecified), the inhibition is -7.08% (inactive). For `C[C@H]1CN([C@@H](C)CO)C(=O)c2cccc(NS(=O)(=O)c3ccc(F)cc3)c2O[C@@H]1CN(C)C`, the inhibition was 1.9% (inactive). For `CC1(C(=O)Nc2cccnc2)Cc2c(-c3ccccc3)ccnc2O1` (stereo unspecified), the inhibition is -3.3% (inactive). For the compound `O=C(Nc1ccc(F)cc1)N[C@@H]1CC[C@H](CC(=O)N2CCCCC2)O[C@H]1CO`, the inhibition was 6.37% (inactive). For `O=C(CC1CC1)N1[C@@H]2CN(S(=O)(=O)c3ccc(F)cc3)c3ccccc3[C@@H]2[C@@H]1CO` the value was 2.01% (inactive); for `CO[C@@H]1CN(C)C(=O)c2cc(NC(=O)Nc3ccccc3F)ccc2OC[C@H](C)NC[C@H]1C`, -10.4% (inactive). As for `C[C@H](CO)N1C[C@H](C)[C@@H](CN(C)C(=O)Nc2ccc(F)cc2)OCCCC[C@H](C)Oc2ccc(NC(=O)c3ccncc3)cc2C1=O`, the figure is -7.08% (inactive). Take `COc1cccc(-c2ccc3c(c2)[C@@H]2[C@@H](CCN2C(=O)CN2CCOCC2)[C@H](CO)N3)c1`: the inhibition was -6.11% (inactive). As to `O=[N+]([O-])/C=C/c1ccc2c(ccn2Cc2ccccc2)c1`, the inhibition was 68.6% (active). For `CCS(=O)(=O)N1CC2(CN(C(=O)c3ccc(F)cc3)[C@H](CO)c3c2c2ccc(OC)cc2n3C)C1` the value was -3.98% (inactive); for `O=C(C1CCCC1)N1CC(=O)N2[C@H](C1)[C@@H](c1ccc(-c3ccccc3F)cc1)[C@@H]2CO`, -3.17% (inactive); for `C=C(C)C(=O)O[C@H]1C/C(C)=C\C(=O)/C=C(\C)[C@H](O)[C@@H]2OC(=O)C(=C)[C@@H]21`, 74% (active). For `C[C@@H]1CN([C@H](C)CO)C(=O)Cc2cc(NC(=O)C3CCCCC3)ccc2O[C@H]1CN(C)S(=O)(=O)c1ccc(Cl)cc1` the value was 4.11% (inactive); for `COc1ccc(/C=C2\SC(=S)N(CCC(=O)N3CCOCC3)C2=O)cc1OC`, 0.114% (inactive).

In the case of `CC(=O)Nc1cccc(-c2ccnc3c2CC(C)(C(=O)NCc2ccccc2)O3)c1` (stereo unspecified), the inhibition was 56.4% (active). For the compound `C[C@H]1CN([C@@H](C)CO)S(=O)(=O)c2ccc(C3=CCCCC3)cc2O[C@@H]1CN(C)Cc1ccccc1`, the inhibition was 23.9% (inactive).

`COc1cc(SC)ccc1C(=O)Nc1nc(C)cs1`: the inhibition is 76.2% (active). As for `C[C@@H]1CN([C@@H](C)CO)C(=O)Cc2cc(NC(=O)CCCN(C)C)ccc2O[C@@H]1CN(C)Cc1ccc(-c2ccccc2)cc1`, the figure is 17.3% (inactive).

Take `C[C@H](CO)N1C[C@H](C)[C@H](CN(C)C(=O)NC2CCCCC2)Oc2ccc(NC(=O)CCCN(C)C)cc2CC1=O`: the inhibition is -7.51% (inactive). As for `CC(C)C#Cc1ccc([C@H]2[C@@H](CO)N3CCCCN(C(=O)Nc4ccccc4)C[C@H]23)cc1`, the figure is 1.61% (inactive); as for `CCCc1cc(=O)[nH]c(SCC(=O)c2c(N)n(CC(C)C)c(=O)n(C)c2=O)n1`, 61.7% (active). For `COc1ccc(-c2ccccc2[C@@H]2[C@@H](C#N)N(C(=O)NC3CCCC3)[C@H]2CO)cc1` the value was 4.32% (inactive). With `O=C(CCc1ccccc1Cl)Nc1ccc(S(=O)(=O)Nc2nccs2)cc1`, the inhibition is 8.82% (inactive). As to `O=C(NC[C@@H]1[C@@H](c2ccccc2)[C@H](CO)N1C(=O)C1CCC1)NC1CCCC1`, the inhibition was 14.7% (inactive).

On to `O=C(O)C(=Cc1ccc([N+](=O)[O-])cc1)CCc1ccccc1`, for which the inhibition is 5.5% (inactive).

Take `Clc1ccc2nc(-c3ccccc3)nc(C(Cl)Cl)c2c1`: the inhibition is 68.5% (active). For `CCCNC(=O)N1CC2(C1)[C@@H](c1ccccc1)[C@@H](CO)N2C(=O)CC1CC1` the value was 2.39% (inactive). For the compound `Cc1cccc(NC(=O)C(C)SCc2ccccc2)c1` (stereo unspecified), the inhibition was -20.7% (inactive). For `Cc1cc(-c2ccc(C)c(S(=O)(=O)Nc3ccc(S(N)(=O)=O)cc3)c2)on1` the value was 5.81% (inactive); for `C[C@H]1CN([C@@H](C)CO)C(=O)Cc2cc(NC(=O)C3CC3)ccc2O[C@H]1CN(C)S(=O)(=O)c1ccc(Cl)cc1`, 52.2% (active).

With `CN(C)C(=O)[C@@H]1[C@@H](CO)[C@@H]2Cn3c(ccc(-c4ccncc4)c3=O)[C@H]1N2C(=O)NC1CCCC1`, the inhibition was -5.42% (inactive).

On to `CCn1c(/C=N/NC(=O)c2ccc(OC)cc2)nc2ccccc21`, for which the inhibition was 75.2% (active). `CC(C)C(C)NC(=O)COc1nc2ccccc2nc1N(C)C1CCCCC1` (stereo unspecified): the inhibition was 6.59% (inactive).

Consider `COc1ccc(CN(C)C[C@H]2OCCCC[C@H](C)Oc3ccc(NS(C)(=O)=O)cc3C(=O)N([C@H](C)CO)C[C@@H]2C)cc1`, for which the inhibition was 1.53% (inactive). For `N#C[C@@H]1[C@@H](c2ccc(C#Cc3cccc(F)c3)cc2)[C@@H](CO)N1C(=O)C1CCC1` the value was -10% (inactive). Consider `C[C@@H]1C[C@@H]2O[C@H]2/C=C\C=C\C(=O)Cc2c(Cl)c(O)cc(O)c2C(=O)O1`, for which the inhibition is 76.6% (active). With `CCS(=O)(=O)N1CC2(C1)CN(S(=O)(=O)c1ccccc1)[C@H](CO)c1c2c2ccc(OC)cc2n1C`, the inhibition was -5.22% (inactive). For the compound `COc1cccc(OC)c1C(=O)NC(=S)Nc1ccc(N2CCOCC2)c(Cl)c1`, the inhibition was -7.45% (inactive). For `C[C@@H]1CN([C@@H](C)CO)C(=O)c2cc(NS(=O)(=O)c3ccccc3)ccc2O[C@@H]1CN(C)Cc1ccc(C(=O)Nc2ccccc2N)cc1` the value was 57.5% (active); for `COc1ccccc1NC(=O)N1CC(=O)N2[C@H](C1)[C@H](c1ccc(C#Cc3ccccc3)cc1)[C@@H]2CO`, 0.577% (inactive).
